Source: the supplement of paper PMC13380429

Columns and labels:
[1] = test system: Vero E6 infected with SARS-CoV-2; assay: morphology score (similarity to uninfected cells); higher = more like uninfected cells; conditions: 24 h
[2] = test system: Vero E6 infected with SARS-CoV-2; assay: SARS-CoV-2 infection rate relative to infected DMSO; higher = more infection, active = 60 or less; conditions: 24 h

Row | Compound | morphology score [1] | SARS-CoV-2 infection rate [2]
1 | COc1ccc(-n2[nH]c3c4c(ncc3c2=O)CCCCC4)cc1 (10 µM) | 0.194 | 96% (inactive)
2 | CC[N+](C)(CC)CCC[n+]1c(-c2ccccc2)c2cc(N)ccc2c2ccc(N)cc21 [propidium-iodide] (10 µM) | 0.271 | 93.5% (inactive)
3 | CC(C)C[C@H](CN)CC(=O)O (10 µM) | -0.0821 | 106% (inactive)
4 | c1ccc(-c2n[nH]cc2-c2ccnc3ccccc23)nc1 (10 µM) | -0.0555 | 114% (inactive)
5 | CN(CCOc1ccc(CC2SC(=O)NC2=O)cc1)c1ccccn1 (centres undefined) [rosiglitazone] (10 µM) | 0.279 | 92.5% (inactive)
6 | Nc1cccc(CNC(=O)c2ccc(Oc3ccc(OCc4cccc(F)c4)cc3)nc2)c1 (10 µM) | -0.419 | 119% (inactive)
7 | COc1ccc(CCN2CCN(CCCc3ccccc3)CC2)cc1OC [cutamesine] (10 µM) | -0.0482 | 106% (inactive)
8 | CC(C)C[C@H](NC(=O)[C@@H](O)[C@H](N)Cc1ccccc1)C(=O)O [ubenimex] (10 µM) | 0.237 | 96% (inactive)
9 | CCCN(CCC)C(=O)C(CCC(=O)O)NC(=O)c1ccccc1 (centres undefined) [proglumide] (10 µM) | 0.0817 | 107% (inactive)
10 | O=C(O)C1CN(Cc2ccc(-c3nc4cc(Cc5ccccc5F)ccc4s3)c(F)c2)C1 (10 µM) | -0.0698 | 113% (inactive)
11 | O=C(Nc1ccccc1C(=O)NC1CCCCNC1=O)c1cc2ccccc2s1 (centres undefined) (10 µM) | 0.0242 | 99.5% (inactive)
12 | COc1cc2c(cc1OC)C(=O)C(CC1CCN(Cc3ccccc3)CC1)C2 (centres undefined) [donepezil] (10 µM) | 0.153 | 100% (inactive)
13 | CCC(CC)CC1(C(=O)Nc2ccccc2SC(=O)C(C)C)CCCCC1 [dalcetrapib] (10 µM) | 0.152 | 111% (inactive)
14 | O=C(NC(Cc1cc(=O)[nH]c2ccccc12)C(=O)O)c1ccc(Cl)cc1 (centres undefined) [rebamipide] (10 µM) | 0.0758 | 104% (inactive)
15 | CCC(=O)NC[C@H](Cc1ccc(OCCc2nc(-c3ccccc3)oc2C)cc1)N/C(C)=C\C(=O)c1ccc(C(F)(F)F)cc1 (10 µM) | -0.0333 | 110% (inactive)
16 | CN1CCN(C(=O)c2nc3ccc(Cl)cc3[nH]2)CC1 (10 µM) | 0.119 | 108% (inactive)
17 | O=C(O)CCCN1CCC(O[C@@H](c2ccc(Cl)cc2)c2ccccn2)CC1 [bepotastine] (10 µM) | 0.0921 | 90% (inactive)
18 | N[C@@H](CCC(=O)N[C@@H](CS)C(=O)NCC(=O)O)C(=O)O [glutathione] (10 µM) | -0.0349 | 108% (inactive)
19 | COc1ccc(-n2nc(C(F)(F)F)cc2-c2ccc(Cl)cc2)cc1 (0.833333 µM) | -0.0472 | 101% (inactive)
20 | N#Cc1c(N)nc(SCc2ncc[nH]2)c(C#N)c1-c1ccc(O)cc1 (10 µM) | -0.0242 | 108% (inactive)
21 | C#C[C@]1(O)CC[C@H]2[C@@H]3CCC4=C(CCC(=O)C4)[C@H]3CC[C@@]21C [noretynodrel] (10 µM) | 0.0184 | 108% (inactive)

Row | Compound | morphology score [1] | SARS-CoV-2 infection rate [2]
22 | COc1cc2c(cc1C(F)(F)F)N(C(=O)Nc1cc(F)cc(-c3cccnc3)c1)CC2 (10 µM) | -0.0154 | 106% (inactive)
23 | C/C(=C\C(=O)Nc1ccccc1C(=O)O)c1ccc2ccccc2c1 (10 µM) | 0.23 | 103% (inactive)
24 | O=C(Oc1cc(S(=O)(=O)c2ccccc2)ccc1[N+](=O)[O-])c1ccc(Cl)cc1 (10 µM) | 0.245 | 104% (inactive)
25 | CNCC[C@H](Oc1cccc2ccccc12)c1cccs1 [duloxetine] (10 µM) | 0.747 | 47% (active)
26 | NCCS [cysteamine] (10 µM) | -0.0321 | 112% (inactive)
27 | O=S(=O)(F)Cc1ccccc1 [phenylmethylsulfonyl-fluoride] (10 µM) | 0.191 | 95% (inactive)
28 | CCn1c(N)c(C(=O)NC)c(=O)c2ccc(C#C[C@@](C)(O)COC)nc21 (10 µM) | 0.464 | 92% (inactive)
29 | Cc1cc(-n2c(=O)[nH]c(=O)n(C)c2=O)ccc1Oc1ccc(SC(F)(F)F)cc1 [toltrazuril] (10 µM) | 0.184 | 107% (inactive)
30 | CCOC(=O)[C@]12CC1/C(=N\O)c1ccccc1O2 (some centres undefined) (10 µM) | 0.224 | 90.5% (inactive)
31 | CNC(=O)[C@H](Cc1c[nH]c2ccccc12)NC(=O)[C@@H](CC(=O)NO)CC(C)C [ilomastat] (10 µM) | -0.0294 | 114% (inactive)
32 | C[C@H](CCC(=O)O)[C@H]1CC[C@H]2[C@@H]3CC[C@@H]4C[C@H](O)CC[C@]4(C)[C@H]3C[C@H](O)[C@]12C [deoxycholic-acid] (10 µM) | 0.0921 | 104% (inactive)
33 | O=C(NOCC1CC1)c1ccc(F)c(F)c1Nc1ccc(I)cc1Cl (10 µM) | 0.0812 | 100% (inactive)
34 | CC(C)[C@@H](C)/C=C/[C@@H](C)[C@H]1CC[C@H]2C3=CC=C4C[C@@H](O)CC[C@]4(C)[C@H]3CC[C@]12C [ergosterol] (10 µM) | 0.0665 | 104% (inactive)
35 | CCc1cncnc1N1CCN(Cc2nc3cc(C(F)(F)F)ccc3[nH]2)CC1 (10 µM) | -0.441 | 116% (inactive)
36 | FC(F)(F)c1cc(NC(=S)Nc2ccc(Br)cc2-c2nnn[nH]2)cc(C(F)(F)F)c1 (10 µM) | 0.0928 | 98% (inactive)
37 | CC(=C(CCOC(=O)C(C)C)SSC(CCOC(=O)C(C)C)=C(C)N(C=O)Cc1cnc(C)nc1N)N(C=O)Cc1cnc(C)nc1N (stereo in doubt) [sulbutiamine] (10 µM) | 0.0249 | 100% (inactive)
38 | CC(=O)[O-].CC(=O)[O-].N.NC1CCCCC1.[Cl-].[Cl-].[Pt+4] [satraplatin] (0.833333 µM) | 0.00101 | 104% (inactive)
39 | Cc1ccc(S(=O)(=O)NC2c3ccccc3Oc3ccccc32)cc1 (10 µM) | 0.173 | 95.5% (inactive)
40 | C[C@@H](O)[C@H]1C(=O)N2C(C(=O)[O-])=C(SC3Cn4cnc[n+]4C3)[C@H](C)[C@H]12 (some centres undefined) [biapenem] (10 µM) | -0.0332 | 99.5% (inactive)
41 | Clc1cc(Cl)c(OCC#CI)cc1Cl [haloprogin] (10 µM) | 0.57 | 32% (active)
42 | Cc1ncc(NC(=O)c2ccc(CN3CCN(C)CC3)c(C(F)(F)F)c2)cc1Nc1nccc(-c2cccnc2)n1 [flumatinib] (10 µM) | 0.306 | 25.5% (active)

Row | Compound | morphology score [1] | SARS-CoV-2 infection rate [2]
43 | CCCCC1CCC(c2nc(-c3ccncc3)no2)CC1 (centres undefined) (10 µM) | -0.00672 | 104% (inactive)
44 | CC(C)(C)C(=O)NCCCC(=O)O [pivagabine] (10 µM) | 0.0513 | 105% (inactive)
45 | CCCCC[C@H](O)/C=C/[C@H]1[C@H](O)CC(=O)[C@@H]1CCCCCCC(=O)O [alprostadil] (10 µM) | 0.11 | 90.5% (inactive)
46 | OC[C@H]1O[C@H]([S-])[C@H](O)[C@@H](O)[C@@H]1O.[Au+] [aurothioglucose] (10 µM) | -0.0654 | 110% (inactive)
47 | N[C@@H](Cc1c[nH]c2ccc(O)cc12)C(=O)O [5-hydroxytryptophan] (10 µM) | 0.197 | 104% (inactive)
48 | O=C(O)c1ccc(CN2CCC(CN[C@@H]3C[C@H]3c3ccccc3)CC2)cc1 (10 µM) | 0.106 | 98% (inactive)
49 | CCc1cc(C(N)=S)ccn1 [ethionamide] (10 µM) | 0.155 | 102% (inactive)
50 | N=C(N)c1cc2ccc(OC(=O)c3cccs3)cc2s1 (10 µM) | 0.578 | 76% (inactive)
51 | CCNC(=O)[C@H]1O[C@@H](n2cnc3c(N)nc(NCCc4ccc(CCC(=O)O)cc4)nc32)[C@H](O)[C@@H]1O (10 µM) | -0.0155 | 115% (inactive)
52 | CC(C)C[C@H](NC(=O)[C@@H](COC(C)(C)C)NC(=O)[C@H](Cc1ccc(O)cc1)NC(=O)[C@H](CO)NC(=O)[C@H](Cc1c[nH]c2ccccc12)NC(=O)[C@H](Cc1cnc[nH]1)NC(=O)[C@@H]1CCC(=O)N1)C(=O)N[C@@H](CCCNC(=N)N)C(=O)N1CCC[C@H]1C(=O)NNC(N)=O [goserelin-acetate] (10 µM) | 0.0827 | 109% (inactive)
53 | C=C1/C(=C\C=C2/CCC[C@]3(C)[C@@H]([C@H](C)/C=C/[C@@H](O)C4CC4)CC[C@@H]23)C[C@@H](O)C[C@@H]1O [calcipotriol] (10 µM) | -0.273 | 103% (inactive)
54 | CC(C)(C(=O)NCC(F)(F)C(F)(F)F)C(=O)N[C@@H]1C(=O)Nc2ccccc2-c2ccccc21 (10 µM) | 0.217 | 86% (inactive)
55 | CC(C)CNc1ccnc(NCc2csc(-c3ccccc3)n2)n1 (0.833333 µM) | -0.0256 | 106% (inactive)
56 | O=C(Nc1ccc(-c2ccncc2)cc1)N[C@H](CO)c1ccccc1 (0.833333 µM) | 0.489 | 94% (inactive)
57 | CN(Cc1ccccc1)C(=O)[C@H](Cc1ccc2ccccc2c1)NC(=O)[C@@H]1C[C@@H](O)CN1C(=O)c1cn(C)c2ccccc12 (10 µM) | 0.179 | 104% (inactive)
58 | Clc1ccc(C2=CCC[C@H]3CC[C@@H]2N3)cn1 (10 µM) | -0.0924 | 110% (inactive)
59 | CN(C)CCN1C(=O)c2cccc3cc(N)cc(c23)C1=O [amonafide] (0.833333 µM) | 0.15 | 102% (inactive)
60 | O=C(O)C1=CCCNC1 [guvacine] (10 µM) | 0.2 | 93% (inactive)
61 | O=C(Nc1ccccc1)N1CCC(Cc2cnc3ccccc3c2)CC1 (10 µM) | -0.147 | 104% (inactive)
62 | C[C@H](C[C@H](N)C(=O)O)C(=O)O (10 µM) | 0.0497 | 108% (inactive)
